High-throughput results deposited in PubChem BioAssay by National Center for Advancing Translational Sciences (NCATS).
HCV inhibitor: qHTS Assay for Inhibitors of Hepatitis C Virus (HCV). Potency, µM (highest dose often 41.8 µM), for inactives: at the highest dose activity change, negative = inhibition, actives largely listed as inhibitors. 340,000 tested, 3.4% active. AID 651820, 2012. Huh7.5.1 HCVcc-Cre infection, luciferase reporter, 44 h; also: potency is read from the fitted curve at half-maximal effect
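A cell-based infection assay in which seeded cells (1,000 per well) receive test compound after 4 h, are inoculated with HCVcc-Cre at approximately 0.5 moi, and are incubated 44 h before luminescence detection.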
Marburg entry inh: qHTS for inhibitors of binding or entry into cells for Marburg Virus; Marburg virus pseudotyped entry inhibition, cell reporter; Potency, µM (highest dose often 37.8 µM), without a hit: top-dose activity change, negative = inhibition, hits mostly inhibitors; 300,000 tested, 1.8% active; AID 540276, 2011; calls by dose curve; tested in HEK293 cells; also: potency is read from the fitted curve at half-maximal effect
HCMV inh: qHTS Assay for inhibitors of the human cytomegalovirus (HCMV). HFF cells, HCMV-luciferase reporter, 72 h; stronger effect = lower value. activity change, negative = inhibition, % at 57.5 µM. 410,000 tested, 4.5% active. AID 1259415, 2018; in the data active = activity change below about -60%; inconclusive = no clear call, values can overlap the other calls; inactive = above about -39%
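Two compound doses tested in HFFs infected with HCMV-luciferase, MOI 1 PFU/cell, 72 h at 37C. Lysate luminescence read with OneGlo; data normalized against buffer-only and 10uM Salinomycin inhibitor controls.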
Pf growth 96h: Primary qHTS for delayed death inhibitors of the malarial parasite plastid, 96 hour incubation | 320,000 tested, 6.9% active | AID 504834, 2011 | Potency, µM (highest dose often 28.7 µM), for inactives: at the highest dose activity change, negative = inhibition, hits mostly inhibitors | P. falciparum luciferase reporter growth, 96 h; also: potency is read from the fitted curve at half-maximal effect
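Parasite growth measured via integrated firefly luciferase reporter in P. falciparum. Infected erythrocytes at 2% hematocrit, 0.05% parasitemia final were treated 96 hours at 37 C under 5% CO2, and luminescence was read.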
Lassa entry inh: qHTS for Inhibitors of binding or entry into cells for Lassa Virus; 300,000 tested, 1.2% active; Lassa virus pseudotype entry inhibition, cell reporter; Potency, µM (doses to about 37.9 µM), for inactives: top-dose activity change, negative = inhibition, actives largely listed as inhibitors; AID 540256, 2011; calls by dose curve; tested in HEK293 cells; also: potency is read from the fitted curve at half-maximal effect; nearly all actives have a fitted effect of over 50% in size
Pf growth 48h: Primary qHTS for delayed death inhibitors of the malarial parasite plastid, 48 hour incubation. 310,000 tested, 5.9% active. Potency, µM (top dose mostly 28.7 µM), inactives show at the top dose activity change, negative = inhibition, most hits filed as inhibitors. P. falciparum luciferase growth in erythrocytes, 48 h; also: potency is read from the fitted curve at half-maximal effect
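Compounds are pin-transferred into medium, infected erythrocytes (2% hematocrit, 0.1% parasitemia final) are added, and plates sit one parasite generation at 37 C in 5% CO2. Detection reagent is then added and luminescence measured.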
The depositor's hits bear a star; u = inconclusive; x = no result given; [ ] = remark or other dose. A selection: hits, their analogues and other compounds. The true share with any hit is near 14%. Unless noted, calls follow the shape of the dose curve; as a rule, active = well fitted inhibition curve with a large enough effect; inconclusive = small, poorly fitted or top-dose-only effect, or another doubt; inactive = no such curve, though single readings can be large or run the other way. % is scaled to controls: 0 for no effect and ±100 for the full control effect.

SMILES	HCV inhibitor	Marburg entry inh	HCMV inh	Pf growth 96h	Lassa entry inh	Pf growth 48h
Cc1c(OC(C)C(=O)NCC(O)c2ccccc2)ccc2c3c(c(=O)oc12)CCC3 (stereo not drawn)	u	x	-34	10µM*	x	13µM*
C=CC[N+]1([C@H]2C[C@H]3[C@@H]4CC[C@H]5C[C@H](O)[C@@H](N6CCOCC6)C[C@]5(C)[C@H]4CC[C@]3(C)[C@H]2OC(C)=O)CCCC1	x	x	x	4.3µM*	x	6.7µM*
O=C(COC(=O)c1ccc(S(=O)(=O)N2CCCCC2)cc1)NC1CCCCC1	x	x	-28	x	x	x
Cc1nc(NC(C)c2ccccc2)c2oc3ccccc3c2n1 (stereo not drawn)	6.3µM*	u	-65*	u	u	u
CCOC(=O)C1=C(C)N=c2s/c(=C/c3cccc(OCC(=O)O)c3)c(=O)n2C1c1ccc(F)cc1 (stereo not drawn)	x	x	-31	0%	x	u
Oc1[nH]c2ccccc2c1N=NC(=S)N1CCOCC1	8.9µM*	x	x	0.59µM*	x	0.59µM*
Cc1nc2c(-c3ccccc3)c(C)[nH]n2c(=O)c1Cc1ccc(Br)cc1	x	u	-97*	x	u	x
CCCCCC(=O)N1C[C@@H](n2cc(C3CC3)nn2)[C@H](O)C[C@@H]1c1ccc(OC)cc1	x	x	-21	x	x	x
O=C1NC(=Nc2ccc(Cl)cc2)SC1Cc1cc(Cl)ccc1Cl (stereo not drawn)	1%	6%	u	u	u	-12%
COc1ccc(C(CNC(=O)c2cc3c(s2)CCC(C)C3)N2CCOCC2)cc1 (stereo not drawn)	u	x	u	u	x	12µM*
C[C@H](CO)N1C[C@H](C)[C@@H](CN(C)C(=O)Nc2ccnc(N3CCOCC3)c2)OCc2cn(nn2)CCCC1=O	x	x	3	x	x	x
COC(=O)[C@]12CCCCC=C1N(Cc1cccc3ccccc13)C(=O)[C@H](CC(=O)N1CCCCC1)C2	x	x	7	x	x	x
C=CC1=C2C=C(C3CC3)N(c3ccc(OC)cc3)C=C2C(=O)C(C)(OC(=O)c2ccco2)C1=O (stereo not drawn)	x	-22%[14.2 µM]	x	x	x	x
Cc1ccc(Oc2nc(CN3CCOCC3)nc3sc4c(c23)CCC(C)C4)cc1C (stereo not drawn)	-17%	u	31	u	6%	12µM*
CCOC(=O)[C@H]1CCCN(c2nc3ccccc3nc2[C@@H](C#N)C(=O)O[C@@H](C)COC)C1	x	-2%	x	x	x	x
COc1ccc(CCNC(=O)CC2SC(=NCCc3ccccc3)NC2=O)cc1OC (stereo not drawn)	4%	0%[46.1 µM]	-12	9.3µM*	-23%	13µM*
Cc1ccc(NC(=O)c2ccccc2NS(=O)(=O)c2ccc(Cl)s2)cc1	11µM*	10µM*	-98*	u	u	-8%
O=C(COc1ccc(Cl)cc1Cl)NCCCn1ccnc1	-2%	-4%	-5	x	0%	6.6µM*
O=[N+]([O-])c1ccc(Nc2nc(NC3CCCCC3)nc(N3CCCC3)n2)cc1	u	u	-73*	u	-29%[46.1 µM]	u
Cc1ccc(N2C(=O)NC(=O)/C(=C/C=C/c3ccco3)C2=O)cc1	u	u	-98*	0%	-27%	7%
Cc1ccc(C(C)C)c(OC(C)C(=O)NCC2(N(C)C)CCCCC2)c1 (stereo not drawn)	x	u	-39	x	-1%[46.1 µM]	x
COc1ccc(CNC(=O)C2CCN(c3nn4c(=O)cc(C)nc4s3)CC2)cc1	12%	x	-31	u	x	-13%
CCOc1ccc2nc(N[C@@](NC(=O)CC)(C(=O)OC)C(F)(F)F)sc2c1	x	2%	x	x	x	x
COC(=O)c1c(-c2cccs2)csc1NC(=O)COc1ccccc1	x	u	-22	x	16%[46.1 µM]	x
CCOC(=O)COc1ccc2c(C#N)c3ccccn3c2c1	-18%	3%	-32	15%	-1%	-10%
SMILES	HCV inhibitor	Marburg entry inh	HCMV inh	Pf growth 96h	Lassa entry inh	Pf growth 48h
COc1ccc(OC)c(S(=O)(=O)n2ccnc2C)c1	7%	3%	6	x	u	-1%
O=C(NNC(=O)C1CCN(Cc2ccc(F)cc2Cl)CC1)Nc1ccc([N+](=O)[O-])cc1	11µM*	-3%	-18	-16%	-17%	-9%
Cc1cc(C)c2cc(CN(CC3CCCO3)C(=S)NCc3ccco3)c(=O)[nH]c2c1 (stereo not drawn)	u	-10%[46.1 µM]	u	u	-17%	u
Cc1cccc(N2CCN(C(=O)c3ccc4c(c3)N(Cc3cccc(Cl)c3)C(=O)c3ccccc3S4=O)CC2)c1C (stereo not drawn)	x	x	10	x	-15%[46.1 µM]	x
CCCn1c(N)c(N(C)C)c(=O)n(CC(=O)Nc2ccc(OC(F)(F)F)cc2)c1=O	-3%	-29%[46.1 µM]	19	10µM*	8%	-2%
O=C(C1CC(=O)N(c2ccc3c(c2)OCCO3)C1)N1CCN(Cc2ccccc2F)CC1 (stereo not drawn)	-10%	x	-35	u	x	-10%
Cc1ccc(N2C(=O)N(CC(=O)Nc3ccccc3C)C(=O)C2C)cc1 (stereo not drawn)	-9%	5%	30	-15%	0%	11%
CCCSc1nnc(NC(=O)Nc2ccc(F)cc2)s1	u	u	-104*	0%	u	u
COCCNC(=O)c1cccc(Nc2nc(-c3ccccc3)c3cc(Cl)ccc3n2)c1	10µM*	5%	-33	u	-1%	u
NCCNC(=O)c1c(O)c2cccc3c2n(c1=O)CCC3	-26%	10µM*	13	0%	8%	-8%
COCCNc1nc(-c2cc(-c3ccccc3)on2)cc(C(C)C)n1	10µM*	x	-63*	u	x	u
C=CCOC(=O)N[C@H](C(C(=O)OC)=C(C)NCc1ccccc1)c1cccc(C(F)(F)F)c1	x	3%[14.2 µM]	x	x	u	x
Cc1cccc(-n2c(SCC(=O)c3ccccc3)nnc2-c2ccc(Br)cc2)c1	x	x	-4	x	-5%[46.1 µM]	x
COc1ccc(NC(=O)Nc2ccccc2SC)cc1OC	u	x	-1	u	x	87%
FC(F)(F)Oc1ccc(Nc2nc(N3CCOCC3)nc(N3CCOCC3)n2)cc1	-25%	x	-34	12µM*	x	u
Cc1ccc(C)c(-c2cc(C(=O)NCc3cccs3)c3ccccc3n2)c1	13µM*	-4%	-12	u	-21%	u
O=S(=O)(Nc1ccc2c(c1)OCO2)c1cccc(Br)c1	8%	8%	0	-27%	7%	u
COc1cccc(NC(=O)Cc2csc(COc3cccc(C)c3)n2)c1	x	1%[46.1 µM]	2	x	28%[46.1 µM]	x
COC(=O)C1=CN(Cc2cccs2)C=C(C(=O)OC)C1c1cccc(O)c1	3%	2%[46.1 µM]	-17	u	7.1µM*	-21%
COc1ccc(Nc2nc(-c3c[nH]c4ccccc34)cs2)cc1	u	1%	71	-100%	9%	u
